# Assay results taken from ChEMBL document CHEMBL1201862, “PubChem BioAssay data set” (2004).
# Hit rate of the full screen: of about 54,000 sequences, about 4,800 (8.9%) were called active. Cut-off read from the data, not from the text of the source: active = GI50 up to about 1.1 µM and inactive = higher. Not all results are given here. Entries with a potency or affinity are not part of this list.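 Interpolation was linear, between the two tested concentrations surrounding the appropriate level; five concentrations were tested over 48 hours in 96-well plates. Abbreviation: GI50, concentration required for 50% inhibition of growth.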
# Tested on: RPMI-8226
# Experiment: NCI tumour cell line growth inhibition, 48 h
row,Substance,GI50 [nM]
1,"[Bis(aminomethyl)diethylsilane]tetrachloroplatinum(IV), CHEMBL2146203",1620
2,"[Bis(aminomethyl)pentamethylenesilane]tetrachloropaltinum(IV), CHEMBL2146204",4530
3,"[Bis(aminomethyl)tetramethylenesilane]dichloropaltinum(II), CHEMBL2146205",9860
4,"[Bis(aminomethyl)dimethylsilane]tetrachloroplatinum(IV), CHEMBL2146190",2110
5,"mu-(1,7-nanodiamine-N,N')bis-(cis-aminedichloroplatimum (II)), CHEMBL2146215",26200
6,"[Bis(aminomethyl)tetramethylenesilane]tetrachloropaltinum(IV), CHEMBL2146189",1100
7,"[Bis(aminomethyl)ethylmethylsilane]tetrachloroplatinum(IV), CHEMBL2146192",1320
8,"cis-Bis[[(trimethylsilyl)methyl]amino]tetrachloroplatinum(IV), CHEMBL2146191",1940
9,"[Bis(aminomethyl)pentamethylenesilane]dichloropaltinum(II), CHEMBL2146202",1920
10,"CISPLATIN, CHEMBL11359",4290
11,"[Bis(aminomethyl)dimethylsilane]dichloroplatinum (II), CHEMBL2146201",12200
